The values below come from PubChem BioAssay (NCATS).

Where “and” joins values, the source holds several entries; their conditions need not be identical. Identical values can stand only once. A number with no mark means an inactive call. Records with an inconclusive call do not appear. Calls of active or inactive are those of the source. Unless noted, the call rests on the fitted dose curve; in most records, active means well fitted curve in the direction sought with a large enough effect; inconclusive means small, poorly fitted or top-dose-only effect, or another doubt; inactive means no such curve, though single readings can be large; an effect the other way counts as inactive or inconclusive. A value given as a limit tells only on which side of the number the result lay.

A short description of test [1]: AP1 Signaling Pathway (AID 357; active means well fitted curve in either direction with a large enough effect, not every such curve was filed as active;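 further: ME-180 reporter cells stimulated with EGF at its EC50 level; on the % scale 0 is the no-effect control and ±100 the full control effect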). Conditions: ME-180 AP-1-bla reporter, EGF-induced, beta-lactamase ratio, 5 h; at 7.69 µM (top of the series) unless noted. The procedure, abridged: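 First, ME-180 AP-1-bla cells were cultured overnight at 37 °C in low-serum Opti-MEM. Next, titrated compounds with EC50 EGF were incubated 5 hours. Finally, CCF4 was added for 2.5 hours and the 460/530 nm ratio recorded.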

Test [2] concerns the target Cytochrome P450 1A2 (Homo sapiens) (UniProt P05177). The test can be described thus: p450-cyp1a2 (AID 410; calls by dose curve; further: potency means the concentration at half of the fitted maximal effect;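 on activity change, negative = inhibition: -100% = full effect of reference inhibitor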). The procedure, abridged:
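Inhibition was calculated relative to 57 uM furafylline (full inhibition). The reaction used human CYP1A2 at 20nM with Luciferin-ME at its Km, 100uM, driven by an NADPH-regenerating system for 60 min at room temperature.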

A short description of test [3]: Stat Signaling Pathway (AID 446; active means well fitted curve in either direction with a large enough effect, not every such curve was filed as active;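 further: ME-180 cervical cancer cells given 40 pM IL-6 alongside compound; SIE-controlled beta-lactamase reporter measured as 460/530 nm FRET emission ratio; on the % scale 0 is the no-effect control and ±100 the full control effect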). The settings on record: ME-180 (cervical carcinoma) SIE beta-lactamase reporter, IL-6 stimulated, 5 h. The procedure, abridged:
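ME-180 cells carrying a SIE-driven beta-lactamase reporter are stimulated with 40 pM IL-6 for 5 h at 37C in the presence of compound. The 460/530 nm FRET substrate ratio is read after 2.5 h at RT. Data are normalised to 300 pM IL-6 and to 125 nM JAK inhibitor controls.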

The target in test [4] is Glucocorticoid receptor (Homo sapiens) (UniProt P04150). As to the kind of experiment: GR-GFP Redistribution (AID 450;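 active means compounds whose dose series gives a full or clear partial fitted curve of increased nuclear translocation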; further: potency means the concentration at half of the fitted maximal effect). The settings on record: U2OS GR-GFP nuclear translocation, laser cytometry, 2 h.
The target is the same in test [5]. As to the kind of experiment: GR-EFC Redistribution (AID 451; calls by dose curve; further: potency means the concentration at half of the fitted maximal effect). The settings on record: CHO-K1 GR-EFC translocation, beta-gal luminescence, 2 h. The procedure, abridged:
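CHO-K1 cells stably expressing nuclear-localized β-gal enzyme acceptor and GR fused C-terminally to the enzyme donor fragment; ligand-driven nuclear translocation restores β-gal by complementation. Compounds titrated up to 46 uM final, 2 h at 37 °C; luminescence read.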

Test [6] deals with Mitogen-activated protein kinase 10 (Mus musculus) (UniProt Q61831). The test can be described thus: JNK3 AlphaScreen Assay (AID 530; active means well fitted curve in either direction with a large enough effect, not every such curve was filed as active;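 further: kinase came from lysate of stimulated human HepG2 cells; signal reports phosphorylation of biotinylated GST-cJun 1-79 at Ser73 with 10 µM ATP; on the % scale 0 is the no-effect control and ±100 the full control effect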). The procedure, abridged: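 JNK3 came from HepG2 lysates pre-activated with IL-1beta and TNF-alpha and phosphorylated biotinylated GST-cJun (1-79) at 10 uM ATP, pH 7.6, room temperature. Compounds were titrated. AlphaScreen signal used anti-phospho-cJun (Ser73) antibody.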
Background: Bead proximity is the source of the signal in Alpha formats.

The target of test [7] is 3',5'-cyclic-AMP phosphodiesterase 4B (Homo sapiens) (UniProt Q07343). The test can be described thus: qHTS Assay for Inhibitors of PDE-IV (AID 607; active means well fitted activation curve with a large enough effect in the main read-out, with a control signal flat, not every such curve was filed as active; further: % of control where 0% means no effect). The procedure, abridged:
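HEK293 ACTOne cells with CNG channel (1000/well), endogenous PDE4; membrane potential dye, compounds up to 22.9 uM final. Fluorescence Ex 535/Em 590; RO 20-1724 (100 uM final) as reference.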
For orientation: qHTS replaces the single test concentration by a dilution series.

A short description of test [8]: NFAT Signaling Pathway (AID 444; active means well fitted curve in either direction with a large enough effect, not every such curve was filed as active;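 further: carbachol stimulus at about its EC50 of 1 µM final; on the % scale 0 is the no-effect control and ±100 the full control effect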). Conditions: Jurkat NFAT-bla M1, carbachol, beta-lactamase ratio, 5 h; at 7.69 µM (top of the series) unless noted. The procedure, abridged: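 Jurkat cells carrying an NFAT-driven β-lactamase reporter and co-transfected muscarinic M1 receptor were treated with compound plus carbachol (1 uM final, an EC50 level) for 5 h at 37 °C. CCF4 loading followed for 1 h at RT; 460/530 nm ratio gave %activity.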

Test [9] concerns the target Cytochrome P450 3A4 (Homo sapiens) (UniProt P08684). As to the kind of experiment: qHTS Assay for Activators of Cytochrome P450 3A4 (AID 885). Further: nearly all actives have a fitted effect of over 65% in size. Further: potency means the concentration at half of the fitted maximal effect. The procedure, abridged:
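Human CYP3A4 (20 nM) with Luciferin-PPXE at 25 uM (its KM) in 200 mM KPO4; 10 min compound preincubation, then NADPH regeneration and 60 min reaction at RT. Luciferin read by luminescence; normalized to 57 uM ketoconazole full inhibition.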

Test [10] addresses Cytochrome P450 2D6 (Homo sapiens) (UniProt P10635). The test can be described thus: qHTS Assay for Inhibitors and Substrates of Cytochrome P450 2D6 (AID 891). Further: potency means the concentration at half of the fitted maximal effect; nearly all actives have a fitted effect of over 60% in size. The procedure, abridged:
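Human CYP2D6 (5 nM) with 30 uM Luciferin-ME EGE (at Km) in 100 mM KPO4, compound preincubated 10 min, then NADPH regeneration system for 60 min at room temperature. Luciferin read by luminescence; normalized to 1.43 uM quinidine.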

Test [11] deals with Guanine nucleotide-binding protein G(i) subunit alpha-1 (Homo sapiens) (UniProt P63096). The test can be described thus: qHTS Assay for Inhibitors of RGS12 GoLoco Motif Activity (Green Fluorophore) (AID 879).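 Further: 0% = labeled peptide with Gαi1 and full inhibition = labeled peptide alone without protein; negative values mean loss of peptide binding seen as reduced polarization.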 The procedure, abridged: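 Fluorescence polarization assay: 50 nM Gαi1 with 10 nM FITC-labeled RGS12 GoLoco peptide in 10 mM Tris pH 7.5, 150 mM NaCl, 0.1 mM GDP, 0.05% NP40, 10 min at room temperature with compound.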

A short description of test [12]: qHTS Assay for Identification of Small Molecule Agonists for Thrombopoietin (TPO) Signaling Pathway (AID 917). Further: on the % scale 0 is the no-effect control and ±100 the full control effect. The procedure, abridged: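 Reporter: GpIIb promoter–luciferase in murine Ba/F3 expressing human TPO receptor. Pre-starved of IL-3 overnight; compounds with 26 pM TPO, 24 hrs, 37 C/5% CO2; luminescence read.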
Test [13] concerns the target Muscarinic acetylcholine receptor M1 (Rattus norvegicus) (UniProt P08482). As to the kind of experiment: qHTS Assay for Antagonists of Acetylcholine Muscarinic M1 Receptor: Measurement of IP-One Response (AID 944). Further: nearly all actives have a fitted effect of over 75% in size. The procedure, abridged:
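Steps: plate transfected CHO-M1 cells overnight; add test compound, 10 min; add carbachol (200 nM, EC80) in stimulation buffer with LiCl; incubate 30 min; add labelled IP1 tracer and anti-IP1 antibody in lysis buffer; read HTRF after 10 min.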

Test [14] has as its target Pyruvate kinase (Leishmania mexicana) (UniProt Q27686). As to the kind of experiment: qHTS Validation Assay for Inhibitors of Leishmania Mexicana Pyruvate Kinase (AID 945).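 Further: 0% = DMSO only neutral control wells.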 The procedure, abridged: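 Read-out: luminescence from PKLight stop/detection reagent, data normalized to DMSO. Reaction: 0.2 nM E451W LmPYK, 0.5 mM PEP, 0.1 mM ADP, pH 7.2, 1 h room temperature.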

In test [15] the target is Pyruvate kinase PKM (Homo sapiens) (UniProt P14618). The test can be described thus: qHTS Assay for Activators of Human Muscle Pyruvate Kinase (AID 954; active means well fitted curve in the direction sought with a large enough effect, not every such curve was filed as active;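 further: 0% = uninhibited enzyme and -100% = no enzyme or full thiadiazolimine inhibition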). The procedure, abridged: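 Purified human PKM2 (0.1 nM) with 0.5 mM PEP (Km) and 0.1 mM ADP in 50 mM imidazole pH 7.2, KCl, MgCl2, 1 h at room temperature; ATP formed read by coupled luciferase luminescence. Normalized to no-enzyme/110 uM thiadiazolimine inhibition; 0.3 nM enzyme column for activation.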

Test [16] addresses Alpha-galactosidase A (Homo sapiens) (UniProt P06280). The test can be described thus: Counterscreen for Glucocerebrosidase Inhibitors: qHTS Assay for Human alpha-Galactosidase at pH 4.5 (AID 992). Further: 0% is about no effect. The procedure, abridged: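 Human enzyme (2 nM) with 80 uM 4-methylumbelliferyl alpha-D-galactopyranoside in 50 mM citric acid, 0.005% Tween-20, pH 4.5, 20 min at room temperature. Compounds 0.7 nM–77 uM; fluorescence Ex 365/Em 440 after pH 10 stop; AC50 from Hill fits.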
For orientation: A counterscreen serves to expose hits that act by an unwanted route or on another target.

Test [17] concerns the target alpha-glucosidase (Oryza sativa, rice) (UniProt Q653V4). The test can be described thus: Counterscreen for Glucocerebrosidase Inhibitors: qHTS Assay for Rice alpha-Glucosidase at pH 5.0 (AID 997).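 Further: 0% = full activity with enzyme and -100% = basal without enzyme.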 The procedure, abridged: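 Rice alpha-glucosidase (4 nM final) with 400 uM 4-methylumbelliferyl-alpha-D-glucopyranoside in citrate buffer pH 5.0, 20 min at room temperature, stopped at pH 10; fluorescence 365/440 nm, compounds 0.7 nM–77 uM, AC50 from Hill fits.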

Where [18] appears, read: at 7.69 µM (top of the series) unless noted.

Chain of 3',5'-cyclic-AMP phosphodiesterase 4B (Homo sapiens) (Q07343 whole entry, looked up): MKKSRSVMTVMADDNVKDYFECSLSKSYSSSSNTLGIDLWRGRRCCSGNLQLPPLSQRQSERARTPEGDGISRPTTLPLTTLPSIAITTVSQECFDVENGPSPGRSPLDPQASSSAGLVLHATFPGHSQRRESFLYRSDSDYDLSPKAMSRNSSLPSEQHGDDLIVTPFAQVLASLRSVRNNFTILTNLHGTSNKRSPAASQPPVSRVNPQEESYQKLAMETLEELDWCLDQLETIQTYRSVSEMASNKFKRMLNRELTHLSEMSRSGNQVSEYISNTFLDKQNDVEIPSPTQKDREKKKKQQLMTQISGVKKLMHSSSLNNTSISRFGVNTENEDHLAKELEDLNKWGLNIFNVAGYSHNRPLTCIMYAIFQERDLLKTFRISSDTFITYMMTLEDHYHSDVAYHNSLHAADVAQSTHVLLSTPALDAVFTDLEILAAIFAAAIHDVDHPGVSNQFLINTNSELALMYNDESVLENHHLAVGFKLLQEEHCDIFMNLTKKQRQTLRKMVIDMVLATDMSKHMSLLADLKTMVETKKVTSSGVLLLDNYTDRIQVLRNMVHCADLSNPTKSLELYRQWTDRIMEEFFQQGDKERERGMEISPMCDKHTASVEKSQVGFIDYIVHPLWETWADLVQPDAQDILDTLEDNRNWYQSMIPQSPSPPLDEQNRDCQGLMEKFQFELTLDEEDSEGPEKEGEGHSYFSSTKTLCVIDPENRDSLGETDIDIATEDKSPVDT
Chain of Cytochrome P450 3A4 (Homo sapiens) (P08684 whole entry, looked up): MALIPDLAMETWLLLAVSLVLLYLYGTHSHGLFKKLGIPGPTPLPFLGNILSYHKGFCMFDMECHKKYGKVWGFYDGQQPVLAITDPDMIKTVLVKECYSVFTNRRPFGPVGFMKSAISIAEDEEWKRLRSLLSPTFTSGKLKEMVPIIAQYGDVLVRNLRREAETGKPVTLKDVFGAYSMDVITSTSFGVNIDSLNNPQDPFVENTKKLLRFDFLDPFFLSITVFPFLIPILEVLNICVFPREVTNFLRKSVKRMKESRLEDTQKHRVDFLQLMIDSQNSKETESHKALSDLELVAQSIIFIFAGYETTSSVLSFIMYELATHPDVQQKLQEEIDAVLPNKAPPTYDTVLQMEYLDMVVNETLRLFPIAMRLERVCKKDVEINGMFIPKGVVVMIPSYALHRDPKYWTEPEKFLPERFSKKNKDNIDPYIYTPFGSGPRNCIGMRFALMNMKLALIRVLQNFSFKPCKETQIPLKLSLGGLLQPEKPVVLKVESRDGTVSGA
Chain of Cytochrome P450 1A2 (Homo sapiens) (P05177 whole entry, looked up): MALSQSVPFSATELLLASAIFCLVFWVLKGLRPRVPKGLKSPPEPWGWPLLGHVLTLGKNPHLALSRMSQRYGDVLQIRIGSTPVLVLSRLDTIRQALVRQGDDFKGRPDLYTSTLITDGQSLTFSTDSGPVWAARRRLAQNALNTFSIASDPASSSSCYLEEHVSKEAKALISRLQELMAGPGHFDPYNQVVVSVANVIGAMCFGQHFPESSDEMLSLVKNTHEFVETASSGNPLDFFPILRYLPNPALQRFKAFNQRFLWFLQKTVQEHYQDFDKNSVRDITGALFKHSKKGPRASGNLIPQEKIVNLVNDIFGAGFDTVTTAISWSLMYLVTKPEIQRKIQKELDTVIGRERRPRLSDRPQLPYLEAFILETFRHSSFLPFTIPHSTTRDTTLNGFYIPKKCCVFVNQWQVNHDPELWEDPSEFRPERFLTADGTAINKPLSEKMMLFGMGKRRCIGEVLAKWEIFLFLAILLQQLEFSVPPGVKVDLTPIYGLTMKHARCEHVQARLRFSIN
Chain of Pyruvate kinase PKM (Homo sapiens) (P14618 whole entry, looked up): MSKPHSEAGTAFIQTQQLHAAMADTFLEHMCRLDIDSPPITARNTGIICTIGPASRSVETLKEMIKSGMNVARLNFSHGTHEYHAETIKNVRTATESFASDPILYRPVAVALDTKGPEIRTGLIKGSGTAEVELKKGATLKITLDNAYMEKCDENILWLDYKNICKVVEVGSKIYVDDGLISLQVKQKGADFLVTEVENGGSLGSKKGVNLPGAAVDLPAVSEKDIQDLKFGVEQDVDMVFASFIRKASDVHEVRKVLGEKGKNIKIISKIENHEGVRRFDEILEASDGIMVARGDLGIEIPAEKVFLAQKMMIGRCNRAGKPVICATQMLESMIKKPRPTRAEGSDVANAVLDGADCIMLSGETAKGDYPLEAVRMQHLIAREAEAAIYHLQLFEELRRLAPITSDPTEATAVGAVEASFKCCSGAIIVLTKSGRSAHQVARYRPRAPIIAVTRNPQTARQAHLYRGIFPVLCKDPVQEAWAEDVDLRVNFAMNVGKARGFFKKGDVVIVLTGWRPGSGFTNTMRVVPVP
Chain of Alpha-galactosidase A (Homo sapiens) (P06280 whole entry, looked up): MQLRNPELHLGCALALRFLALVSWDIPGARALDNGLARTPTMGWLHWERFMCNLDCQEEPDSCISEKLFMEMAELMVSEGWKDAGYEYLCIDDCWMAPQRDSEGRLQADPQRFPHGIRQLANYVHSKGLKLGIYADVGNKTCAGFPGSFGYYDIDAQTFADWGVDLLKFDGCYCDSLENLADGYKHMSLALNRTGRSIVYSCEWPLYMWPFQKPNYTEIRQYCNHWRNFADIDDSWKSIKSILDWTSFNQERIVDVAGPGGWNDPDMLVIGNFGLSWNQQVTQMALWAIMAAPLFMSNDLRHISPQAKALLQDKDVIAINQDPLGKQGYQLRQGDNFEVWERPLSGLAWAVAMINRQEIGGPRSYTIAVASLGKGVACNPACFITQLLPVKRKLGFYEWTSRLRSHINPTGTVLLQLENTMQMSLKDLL
Chain of Guanine nucleotide-binding protein G(i) subunit alpha-1 (Homo sapiens) (P63096 whole entry, looked up): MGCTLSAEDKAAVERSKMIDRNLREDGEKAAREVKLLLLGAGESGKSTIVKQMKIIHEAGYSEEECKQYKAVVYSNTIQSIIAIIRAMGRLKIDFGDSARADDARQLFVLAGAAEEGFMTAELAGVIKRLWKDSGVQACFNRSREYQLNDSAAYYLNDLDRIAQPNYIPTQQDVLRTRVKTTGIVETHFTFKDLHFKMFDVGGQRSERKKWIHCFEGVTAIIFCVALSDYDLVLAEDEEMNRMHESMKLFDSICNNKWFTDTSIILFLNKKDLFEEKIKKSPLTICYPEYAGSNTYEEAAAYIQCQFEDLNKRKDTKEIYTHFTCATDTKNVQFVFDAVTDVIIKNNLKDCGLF
Chain of Pyruvate kinase (Leishmania mexicana) (Q27686 2-499 E452W): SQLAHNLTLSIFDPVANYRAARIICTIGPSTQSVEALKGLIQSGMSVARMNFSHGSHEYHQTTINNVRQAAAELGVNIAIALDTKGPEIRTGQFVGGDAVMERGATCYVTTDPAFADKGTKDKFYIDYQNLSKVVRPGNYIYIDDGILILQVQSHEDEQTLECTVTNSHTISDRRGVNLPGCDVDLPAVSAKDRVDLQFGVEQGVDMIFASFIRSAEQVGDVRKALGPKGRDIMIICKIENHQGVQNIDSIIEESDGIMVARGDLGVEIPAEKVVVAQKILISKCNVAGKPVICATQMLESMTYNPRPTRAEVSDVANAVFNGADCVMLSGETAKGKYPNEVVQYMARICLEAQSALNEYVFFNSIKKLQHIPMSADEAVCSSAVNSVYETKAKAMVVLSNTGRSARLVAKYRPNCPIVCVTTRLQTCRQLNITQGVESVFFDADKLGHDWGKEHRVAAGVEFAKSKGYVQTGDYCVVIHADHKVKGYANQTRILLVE
Chain of Glucocorticoid receptor (Homo sapiens) (P04150 whole entry, looked up): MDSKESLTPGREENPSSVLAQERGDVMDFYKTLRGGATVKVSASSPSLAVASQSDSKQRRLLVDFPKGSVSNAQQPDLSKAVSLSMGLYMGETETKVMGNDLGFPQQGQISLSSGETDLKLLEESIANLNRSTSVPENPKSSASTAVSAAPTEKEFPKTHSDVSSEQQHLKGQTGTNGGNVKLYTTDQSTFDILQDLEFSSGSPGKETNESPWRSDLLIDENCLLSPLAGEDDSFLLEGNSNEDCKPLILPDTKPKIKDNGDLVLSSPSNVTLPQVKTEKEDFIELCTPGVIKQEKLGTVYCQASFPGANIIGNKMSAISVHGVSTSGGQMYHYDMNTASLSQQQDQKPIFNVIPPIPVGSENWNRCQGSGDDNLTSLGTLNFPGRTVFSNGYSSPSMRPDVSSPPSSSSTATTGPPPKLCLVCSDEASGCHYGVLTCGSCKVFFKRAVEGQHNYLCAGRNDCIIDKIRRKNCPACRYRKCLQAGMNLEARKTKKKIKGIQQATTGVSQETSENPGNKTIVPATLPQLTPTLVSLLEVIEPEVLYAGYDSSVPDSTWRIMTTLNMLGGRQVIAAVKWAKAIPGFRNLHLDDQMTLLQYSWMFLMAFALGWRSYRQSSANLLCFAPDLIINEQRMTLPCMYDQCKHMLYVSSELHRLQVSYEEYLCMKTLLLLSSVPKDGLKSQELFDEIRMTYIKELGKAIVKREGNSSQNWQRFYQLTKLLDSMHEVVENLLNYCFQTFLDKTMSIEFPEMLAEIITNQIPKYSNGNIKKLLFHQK
Chain of Muscarinic acetylcholine receptor M1 (Rattus norvegicus) (P08482 whole entry, looked up): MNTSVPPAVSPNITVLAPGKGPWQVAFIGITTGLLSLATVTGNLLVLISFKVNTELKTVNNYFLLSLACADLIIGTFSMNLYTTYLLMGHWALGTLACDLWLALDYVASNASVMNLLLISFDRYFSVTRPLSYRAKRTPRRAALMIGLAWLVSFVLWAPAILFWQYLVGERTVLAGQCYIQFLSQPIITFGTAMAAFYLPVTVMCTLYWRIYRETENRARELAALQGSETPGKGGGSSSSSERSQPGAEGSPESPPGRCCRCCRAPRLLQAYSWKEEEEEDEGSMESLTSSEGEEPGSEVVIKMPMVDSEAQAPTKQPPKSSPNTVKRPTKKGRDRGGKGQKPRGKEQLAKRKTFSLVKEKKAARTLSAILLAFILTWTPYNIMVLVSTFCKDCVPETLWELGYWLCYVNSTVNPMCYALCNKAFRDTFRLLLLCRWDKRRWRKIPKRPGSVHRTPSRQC

As for `C=C(NC(=O)C(=C)NC(=O)c1csc(C2=N[C@@H]3c4csc(n4)[C@@H]4NC(=O)c5csc(n5)[C@@H]([C@](C)(O)[C@H](C)O)NC(=O)[C@@H]5CSC(=N5)/C(=C/C)NC(=O)[C@@H]([C@H](C)O)NC(=O)c5csc(n5)[C@]3(CC2)NC(=O)[C@@H](C)NC(=O)C(=C)NC(=O)[C@@H](C)NC(=O)[C@@H]([C@@H](C)CC)N[C@H]2C=Cc3c([C@H](C)O)cc(nc3[C@@H]2O)C(=O)O[C@H]4C)n1)C(N)=O`, the activity change, negative = inhibition in test [1] is -15.7% [at 17.2 µM]. In addition, the Potency result in test [2], in test [6] and in test [7] was “inactive” throughout. For the same compound, the activity, negative = inhibition in test [3] (setting [18]) is -4.53% [at 17.2 µM]. Moreover, the Potency in test [4] and in [5] was above 20.6 µM each time.
In the case of `O=C(Oc1ccc2c(c1)CN(Cc1ccccc1)CO2)c1ccccc1`, the activity change, negative = inhibition is 10.8% in [1] and 13.3% in test [8]. For the same compound, the activity, negative = inhibition in [3] (setting [18]) was 2.87%. In addition, the Potency was above 46 µM in test [4], above 9.22 µM in test [5] and 0.501 µM (active) in [10]. The Potency result in test [6], in test [7] and in test [9] was “inactive” each time.
With `COc1ccc(CCN(C)CCC[C@@](C#N)(c2cc(OC)c(OC)c(OC)c2)C(C)C)cc1OC`, the activity change, negative = inhibition in test [1] is 2.08% [at 38 µM]; in test [8], -29.4% [at 38 µM]. In addition, the activity, negative = inhibition in [3] (setting [18]) was -12.4% [at 38 µM]. The Potency in test [4] and in [5] was above 46 µM in each case. Moreover, the call in test [11], in test [12], in test [14], in test [15] and in test [16] was inactive. In addition, the Potency entry in test [13] and in test [17] was “inactive” in each case.
Take `O[C@H](CN1CCN(c2cccc(Cl)c2)CC1)C(c1ccccc1)c1ccccc1`: the activity change, negative = inhibition in [1] is -10.5% [at 38 µM]. Besides, the Potency in [2] was 12.6 µM (active); in [4], above 46 µM; in [5] it was above 46 µM; in test [9], 7.94 µM (active). Moreover, in test [3] (setting [18]), the activity, negative = inhibition is 24.9% [at 38 µM]. The Potency entry in [6], in test [7], in [13] and in [17] was “inactive” in each case. Also, the result in test [11], in test [12], in test [14], in test [15] and in test [16] was inactive.
For `CC(C)C[C@H]1C(=O)N2CCC[C@@H]2[C@]2(O)O[C@](NC(=O)[C@H]3C=C4c5cccc6[nH]c(Br)c(c56)C[C@H]4N(C)C3)(C(C)C)C(=O)N12`, in test [1], the activity change, negative = inhibition is -28.4% [at 17.2 µM]. Further, the Potency result in test [2], in test [6], in [7], in [9] and in test [17] was “inactive” in each case. The activity, negative = inhibition in test [3] (at 17.2 µM (top of the series)) was -20.4%; in test [3] (at 38 µM (top of the series)) it was -18.7%. Besides, the Potency in test [4] was > 46 µM and > 20.6 µM; in test [5], > 46 µM and > 20.6 µM. For the same compound, the compound was classed as inactive in test [11], in [14], in test [15] and in test [16].
